# HPGD inh = qHTS Assay for Inhibitors of HPGD (15-Hydroxyprostaglandin Dehydrogenase); purified HPGD, NADH fluorescence kinetic, PGE2 substrate; Potency, µM, most hits filed as inhibitors; hit rate 4.3% among 150,000
#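 NADH formation kinetics: reaction with 30 uM PGE2 and 1 mM NAD+ (final), 20 nM enzyme, Tris-HCl pH 8 with Tween 20, after 15 min compound preincubation at room temperature. Fluorescence change, last versus first of five reads.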
# PNC assembly inh = High Content Assay for Compounds that inhibit the Assembly of the Perinucleolar Compartment. hit rate 3.1% among 140,000. PC3M PTB-GFP, PNC prevalence imaging, 16 h; stronger effect = lower value. AID 2417, 2010. activity change (PNC), negative = inhibition, % at 10 µM;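 active = readout at or below -70, meaning at least 70% loss of cells showing the perinucleolar compartment, a nuclear body marking cancer cells; inconclusive = readout between -30 and a set limit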
#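 Compounds are pinned in duplicate onto adhered PC3M cells stably expressing GFP-tagged PTB and incubated 16 h at 37 C. Cells are then fixed, nuclei stained with Hoechst, and PNC-positive cells counted.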
# ALDH1A1 block = qHTS Assay for Inhibitors of Aldehyde Dehydrogenase 1 (ALDH1A1); Purified ALDH1A1, NADH fluorescence, propionaldehyde substrate; hit rate 7.3% among 220,000; Aldehyde dehydrogenase 1A1 (Homo sapiens), P00352; Potency, µM (series often up to 75.3 µM), usual class: inhibitors; AID 1030, 2008
# Target sequence (P00352 whole entry, looked up): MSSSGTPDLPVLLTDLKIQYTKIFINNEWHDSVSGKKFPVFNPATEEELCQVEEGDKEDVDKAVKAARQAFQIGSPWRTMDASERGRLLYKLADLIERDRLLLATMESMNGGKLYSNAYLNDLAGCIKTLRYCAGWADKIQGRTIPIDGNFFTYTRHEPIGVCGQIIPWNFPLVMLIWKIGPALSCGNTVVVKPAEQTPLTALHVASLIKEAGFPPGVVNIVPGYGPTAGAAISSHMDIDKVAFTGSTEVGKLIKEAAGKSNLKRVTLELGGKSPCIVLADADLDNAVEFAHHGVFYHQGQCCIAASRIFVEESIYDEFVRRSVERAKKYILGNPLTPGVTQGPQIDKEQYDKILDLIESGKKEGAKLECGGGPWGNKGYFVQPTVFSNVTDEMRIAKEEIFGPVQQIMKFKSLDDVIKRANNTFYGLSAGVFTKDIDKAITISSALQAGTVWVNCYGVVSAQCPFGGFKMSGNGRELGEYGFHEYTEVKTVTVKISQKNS
# LMNA splice mod = qHTS Assay for Modulators of Lamin A Splicing. Potency, µM (series often up to 46.1 µM), most hits filed as inhibitors. HeLa LMNA splicing GFP/RFP minigene ratio, 48 h. hit rate 0.01% among 200,000; active = well fitted inhibition curve with a large enough effect in the signal ratio, with a control signal flat, not every such curve was filed as active; inconclusive = small, poorly fitted or top-dose-only effect, or effect the other way, or a change in a side signal; the % refers to the signal ratio
#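 S3 HeLa cells stably expressing lamin A-EGFP splicing minigene plus DsRed2, 600 cells/well, 48 h compound exposure at 37C. Laser-scanning cytometry; analysed as GFP (500-530 nm)/RFP (575-640 nm) total intensity ratio; 0.5% DMSO vehicle.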
# ALOX12 inhib = qHTS Assay for Inhibitors of 12-hLO (12-human lipoxygenase); purified 12-hLO, xylenol orange hydroperoxide absorbance; hit rate 0.12% among 150,000; Polyunsaturated fatty acid lipoxygenase ALOX12 (Homo sapiens), P18054; Potency, µM (doses to about 57.1 µM), actives largely listed as inhibitors; active = well fitted inhibition curve with a large enough effect; inconclusive = small, poorly fitted or top-dose-only effect; also: nearly all actives have a fitted effect of over 55% in size
#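 Hydroperoxide output read as Fe(III)-xylenol orange absorbance, 573-to-405 nm ratio, after 30 min reaction with 40 uM arachidonic acid. Enzyme: 150 nM purified human 12hLO, 15 min compound preincubation; 25 mM Hepes pH 7.0, room temperature.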
# A number is an active result; n = inactive; u = inconclusive; x = not tested or not shown; [ ] = another dose, or the depositor's remark. Only some compounds are listed: those with a hit (about 10% of all), similar ones and a draw of the others. Unless noted, calls follow the shape of the dose curve; as a rule, active = well fitted inhibition curve with a large enough effect (not every such curve was filed as active); inconclusive = small, poorly fitted or top-dose-only effect, or another doubt; inactive = no such curve, though single readings can be large or run the other way.
SMILES,HPGD inh,PNC assembly inh,ALDH1A1 block,LMNA splice mod,ALOX12 inhib
C/C=C/c1ccc(OCCCCn2cncn2)c(OC)c1,n,n,u,n,n
CCCc1cc(C(N)=O)c(NC(=O)c2cc(C)on2)s1,n,u,u,n,n
O=C(NCc1ccccc1)c1ccc(Br)cc1Br,3.55µM,n,n,n,n
CCOc1ccc(N2CSC3=C(C#N)C(c4ccco4)CC(=O)N3C2)cc1 (stereo unspecified),10µM,n,4.5µM,n,u
O=C(/C=C/c1ccc(Br)o1)NCc1ccccc1,x,x,6.3µM,x,x
CCNC(=S)N/N=C1\C(=O)c2cccc3cccc1c23,n,n,10µM,n,n
COc1ccc(OC)c(S(=O)(=O)N2CCC(C(=O)NCC3CCCO3)CC2)c1 (stereo unspecified),n,u,n,n,n
O=c1cc(O)nc(-c2ccc(Cl)cc2)s1,x,x,16µM,x,x
O=c1cnc2cnc(Oc3cccc(Cl)c3)nc2n1C1CC1,n,x,n,x,n
C=C1C(N)CC2CC1C2(C)C (stereo unspecified),n,x,n,n,n
CCOc1ccc(N2C(=O)CC(SCCN)C2=O)cc1 (stereo unspecified),n,n,3.2µM,n,n
N=C(N)SCCc1ccc(OCc2ccc([N+](=O)[O-])cc2)cc1,n,x,u,x,n
N#Cc1c(-c2ccccc2Cl)cc(-c2ccccc2)nc1Br,25µM,n,n,u,n
CC1(C)Cc2nc3sc4c(N(CCO)CCO)ncnc4c3cc2CO1,u,n,u,n,n
CCOc1ccc(NC(=O)CN2CCN(CC(=O)Nc3ccc4c(c3)OCCO4)CC2)cc1,n,u,8.9µM,n,n
C[C@@H](C(=O)Nc1nc(-c2ccccn2)cs1)N1C(=O)C2CCCCC2C1=O (stereo partly specified),25.1µM,n,12.6µM,n,n
CCN(C(=O)c1cccs1)c1nnc(-c2ccncc2)s1,n,u,n,n,n
O=C(O)CCC(=O)NNC(=O)c1cccc(Br)c1,n,n,n,n,n
Cc1cccc2nc(Cn3c(=O)n(CCCC(=O)NCc4ccco4)c(=O)c4ccccc43)cc(=O)n12,28µM,u,20µM,n,n
COC(=O)c1c(C)[nH]c(C(=O)CSc2nnnn2-c2ccccc2)c1C,n,n,n,n,n
COc1cc2cc(CN(Cc3nnnn3C3CCCC3)C3CCCC3)c(=O)[nH]c2cc1OC,n,u,n,n,n
COCCn1c(SCC(=O)Nc2nnc(C)s2)nnc1-c1cc2ccccc2cc1O,u,-91,u,u,n
CCOC(=O)CN1C(=O)N[C@H](c2ccc(Br)cc2)C(C(C)=O)=C1C,n,n,14µM,n,n
COc1ccc(CNC(=O)c2ccc3nc(CCc4ccccc4)oc3c2)cc1OC,x,x,x,n,x
O=C(NCc1ccco1)c1nc2ccccc2s1,u,n,u,n,n
SMILES,HPGD inh,PNC assembly inh,ALDH1A1 block,LMNA splice mod,ALOX12 inhib
Cn1c(=O)c(=O)n(C)c2cc(S(=O)(=O)N3CCc4ccccc43)ccc21,n,u,n,u,n
NC(=O)c1cc2ccccc2oc1=NCc1ccccc1,n,n,n,n,n
O=C(COc1ccccc1F)Nc1ccc2nc(SCC(=O)N3CCOCC3)sc2c1,x,x,x,n,x
Cc1ccc(CNC(=O)C2CCN(S(=O)(=O)c3ccc4c(c3)CCCN4C(=O)C3CCC3)CC2)cc1,x,x,x,n,x
Cc1sc2nc3c(SC(C)C(=O)O)cc(C(=O)c4ccccc4O)cn3c(=O)c2c1C (stereo unspecified),n,n,8.9µM,u,n
Cc1cnc(NC(=O)CSc2nnc(COc3c(C)cccc3C)o2)s1,n,-119,n,n,n
O=C(NC1CCCCC1)NC1CCN(S(=O)(=O)Cc2ccccc2)CC1,n,n,n,n,n
CC(=O)c1cccc(NC(=O)c2nc3ccccc3nc2N2CCCCC2)c1,x,x,x,n,x
CCn1c(C)nc2cc(C(=O)NNC(=S)Nc3ccc(Cl)cc3Cl)ccc21,u,n,3.5µM,n,n
Cc1ccc(C)c(SCC(=O)OCC(=O)c2ccco2)c1,18µM,n,u,n,n
O=C(CNC(=O)c1cccs1)NCC(=O)OCc1ccccc1Cl,n,-83,n,n,n
COc1ccc(N2CC(NC(=O)C3CCCC3)CC2=O)cc1 (stereo unspecified),x,x,x,n,x
O=C(Nc1cc(Cl)cc(Cl)c1)c1cc(S(=O)(=O)N2CCc3ccccc3C2)ccc1F,x,x,x,n,x
CCC/C=N/NC(=O)c1cccc(Br)c1,x,x,25.1µM,n,x
CCc1nnc(NC(=O)C2CCCO2)s1 (stereo unspecified),x,x,n,x,x
Cc1ccc(S(=O)(=O)NN=C2CCN(Cc3ccccc3)CC2)cc1,n,n,3.5µM,n,n
O=S(=O)(NC1c2cccc3cccc(c23)C1N1CCNCC1)c1ccccc1 (stereo unspecified),n,u,n,n,n
CCOC(=O)CSc1nc2sc3c(c2c(=O)[nH]1)CC(C)(CC)OC3 (stereo unspecified),n,n,u,n,n
CCc1nnc(NC(=O)C2CCCCC2)s1,u,n,25µM,n,n
Cc1nn(-c2ccccc2)c2c1C(c1cccs1)C(C#N)=C(N)O2 (stereo unspecified),u,n,11µM,n,n
N#CC(=C1CCCC1)c1nc(-c2ccccc2O)cs1,u,u,25µM,n,n
CCOC(=O)c1c(C)oc2nc(C)nc(Nc3ccc(C)c(Cl)c3)c12,x,x,x,n,x
O=C(O)CCc1nn2c3ccccc3n(Cc3ccccc3F)c2nc1=O,x,x,u,n,x
COc1ccccc1-c1nnc2sc(C3CCCCC3)nn12,28µM,n,n,u,n
CNC(=O)CSc1nnc(NC(=O)Nc2ccccc2)s1,x,x,x,n,x
COc1cccc(CNC(=O)Cn2cccc2)c1,14.1µM,n,n,n,n
